Test results taken from article PMC5540273 (PLoS ONE, 2017).

Legend:
Conditions in all cases: concentration: 1 μM, replicates: in singlicate; n = 1
[1] = system: PAK2
[2] = system: PAK3
[3] = system: PAK4
[4] = system: PAK6
[5] = system: PAK7
[6] = system: T1, PCTK1
T1 construct: gene CDK16

[7] = system: T2, PCTK2
T2 construct: gene CDK17

[8] = system: T3, PCTK3
T3 construct: gene CDK18

[9] = system: PDGFRA
[10] = system: PDGFRB
[11] = system: PDPK1
[12] = system: PFTAIRE2
[13] = system: T4, PFTK1
T4 construct: gene CDK14

[14] = system: PHKG1
[15] = system: PHKG2
[16] = system: PIK3C2B
[17] = system: PIK3C2G
[18] = system: PIK3CA
[19] = system: PIK3CB
[20] = system: PIK3CD
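Note: KINOMEscan kinase panel screen.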

CN1C(=O)C(Nc2ccccc2)=C(c2ccccc2)C1=O [SB-300079]
%Inh [1]: 0%
%Inh [2]: 0%
%Inh [3]: 0%
%Inh [4]: 0%
%Inh [5]: 0%
%Inh [6]: 0%
%Inh [7]: 0%
%Inh [8]: 12%
%Inh [9]: 0%
%Inh [10]: 24%
%Inh [11]: 0%
%Inh [12]: 0%
%Inh [13]: 1%
%Inh [14]: 11%
%Inh [15]: 0%
%Inh [16]: 0%
%Inh [17]: 16%
%Inh [18]: 25%
%Inh [19]: 0%
%Inh [20]: 0%

O=C(Nc1ccc2c(c1)OCO2)NC1CCN(c2ccnc(NCc3ccc(F)cc3)n2)CC1 [GSK1379859]
%Inh [1]: 0%
%Inh [2]: 14%
%Inh [3]: 0%
%Inh [4]: 0%
%Inh [5]: 0%
%Inh [6]: 0%
%Inh [7]: 0%
%Inh [8]: 0%
%Inh [9]: 0%
%Inh [10]: 12%
%Inh [11]: 0%
%Inh [12]: 10%
%Inh [13]: 14%
%Inh [14]: 0%
%Inh [15]: 0%
%Inh [16]: 0%
%Inh [17]: 0%
%Inh [18]: 0%
%Inh [19]: 0%
%Inh [20]: 0%

Cc1c(Cn2c(C)nn3c(=O)cc(N4CCO[C@H](C)C4)nc23)cccc1C(F)(F)F [GSK2373690]
%Inh [1]: 3%
%Inh [2]: 7%
%Inh [3]: 0%
%Inh [4]: 0%
%Inh [5]: 0%
%Inh [6]: 0%
%Inh [7]: 0%
%Inh [8]: 26%
%Inh [9]: 0%
%Inh [10]: 14%
%Inh [11]: 0%
%Inh [12]: 10%
%Inh [13]: 11%
%Inh [14]: 3%
%Inh [15]: 0%
%Inh [16]: 0%
%Inh [17]: 0%
%Inh [18]: 0%
%Inh [19]: 96.7%
%Inh [20]: 65%

COc1ccc(CNC(=O)NC2CCN(c3ccnc(Nc4ccc(F)cc4)n3)C2)cc1 (stereo not drawn) [GSK1379706]
%Inh [1]: 0%
%Inh [2]: 0%
%Inh [3]: 0%
%Inh [4]: 0%
%Inh [5]: 3%
%Inh [6]: 0%
%Inh [7]: 18%
%Inh [8]: 39%
%Inh [9]: 14%
%Inh [10]: 43%
%Inh [11]: 0%
%Inh [12]: 0%
%Inh [13]: 1%
%Inh [14]: 7%
%Inh [15]: 0%
%Inh [16]: 0%
%Inh [17]: 0%
%Inh [18]: 2%
%Inh [19]: 0%
%Inh [20]: 8%

COc1cc2ncn(-c3cc(OCc4ccc(S(C)(=O)=O)cc4)c(C(N)=O)s3)c2cc1OC [GW869979]
%Inh [1]: 0%
%Inh [2]: 0%
%Inh [3]: 0%
%Inh [4]: 0%
%Inh [5]: 0%
%Inh [6]: 19%
%Inh [7]: 0%
%Inh [8]: 26%
%Inh [9]: 30%
%Inh [10]: 11%
%Inh [11]: 0%
%Inh [12]: 0%
%Inh [13]: 0%
%Inh [14]: 10%
%Inh [15]: 0%
%Inh [16]: 0%
%Inh [17]: 29%
%Inh [18]: 0%
%Inh [19]: 30%
%Inh [20]: 16%

Nc1ncnc2c1ncn2-c1cccc2ccccc12 [SKF-97184]
%Inh [1]: 56%
%Inh [2]: 0%
%Inh [3]: 0%
%Inh [4]: 0%
%Inh [5]: 0%
%Inh [6]: 0%
%Inh [7]: 100%
%Inh [8]: 10%
%Inh [9]: 0%
%Inh [10]: 7%
%Inh [11]: 0%
%Inh [12]: 0%
%Inh [13]: 1%
%Inh [14]: 0%
%Inh [15]: 0%
%Inh [16]: 7%
%Inh [17]: 0%
%Inh [18]: 2%
%Inh [19]: 0%
%Inh [20]: 0%

COc1cc2ncn(-c3cc(OCCCc4ccccc4)c(C(N)=O)s3)c2cc1OC [GSK205189]
%Inh [1]: 26%
%Inh [2]: 6%
%Inh [3]: 0%
%Inh [4]: 0%
%Inh [5]: 0%
%Inh [6]: 0%
%Inh [7]: 0%
%Inh [8]: 19%
%Inh [9]: 0%
%Inh [10]: 25%
%Inh [11]: 11%
%Inh [12]: 8%
%Inh [13]: 34%
%Inh [14]: 2%
%Inh [15]: 20%
%Inh [16]: 8%
%Inh [17]: 0%
%Inh [18]: 0%
%Inh [19]: 0%
%Inh [20]: 0%

O=C(NCc1cccs1)c1cc(C(=O)c2c(Cl)cccc2Cl)c[nH]1 [GW823670]
%Inh [1]: 38%
%Inh [2]: 10%
%Inh [3]: 0%
%Inh [4]: 0%
%Inh [5]: 0%
%Inh [6]: 0%
%Inh [7]: 0%
%Inh [8]: 13%
%Inh [9]: 0%
%Inh [10]: 0%
%Inh [11]: 0%
%Inh [12]: 0%
%Inh [13]: 55%
%Inh [14]: 2%
%Inh [15]: 0%
%Inh [16]: 0%
%Inh [17]: 0%
%Inh [18]: 0%
%Inh [19]: 0%
%Inh [20]: 0%

Nc1n[nH]c2ncc(-c3ccccc3)cc12 [SB-517081]
%Inh [1]: 17%
%Inh [2]: 0%
%Inh [3]: 0%
%Inh [4]: 0%
%Inh [5]: 0%
%Inh [6]: 3%
%Inh [7]: 0%
%Inh [8]: 31%
%Inh [9]: 51%
%Inh [10]: 97.3%
%Inh [11]: 0%
%Inh [12]: 7%
%Inh [13]: 10%
%Inh [14]: 0%
%Inh [15]: 0%
%Inh [16]: 3%
%Inh [17]: 0%
%Inh [18]: 0%
%Inh [19]: 0%
%Inh [20]: 0%

COc1cc(OC)cc(-c2cc3cnc(N)nc3nc2NC(=O)NC(C)(C)C)c1
%Inh [1]: 0%
%Inh [2]: 0%
%Inh [3]: 0%
%Inh [4]: 0%
%Inh [5]: 9%
%Inh [6]: 0%
%Inh [7]: 0%
%Inh [8]: 0%
%Inh [9]: 0%
%Inh [10]: 0%
%Inh [11]: 0%
%Inh [12]: 0%
%Inh [13]: 0%
%Inh [14]: 13%
%Inh [15]: 0%
%Inh [16]: 65%
%Inh [17]: 74%
%Inh [18]: 0%
%Inh [19]: 32%
%Inh [20]: 0%

COc1ccc(-c2cc3c(C)nc(N)nc3n([C@H]3CC[C@H](OCCO)CC3)c2=O)cn1
%Inh [1]: 1%
%Inh [2]: 0%
%Inh [3]: 0%
%Inh [4]: 0%
%Inh [5]: 0%
%Inh [6]: 0%
%Inh [7]: 3%
%Inh [8]: 0%
%Inh [9]: 0%
%Inh [10]: 1%
%Inh [11]: 0%
%Inh [12]: 0%
%Inh [13]: 0%
%Inh [14]: 7%
%Inh [15]: 0%
%Inh [16]: 98.1%
%Inh [17]: 98.1%
%Inh [18]: 100%
%Inh [19]: 100%
%Inh [20]: 96.6%

O=C(NCCNc1ccnc(Nc2ccc(F)cc2)n1)Nc1ccc2c(c1)OCO2 [GSK1379882]
%Inh [1]: 0%
%Inh [2]: 0%
%Inh [3]: 0%
%Inh [4]: 12%
%Inh [5]: 7%
%Inh [6]: 14%
%Inh [7]: 0%
%Inh [8]: 0%
%Inh [9]: 6%
%Inh [10]: 53%
%Inh [11]: 0%
%Inh [12]: 25%
%Inh [13]: 0%
%Inh [14]: 8%
%Inh [15]: 7%
%Inh [16]: 7%
%Inh [17]: 0%
%Inh [18]: 7%
%Inh [19]: 0%
%Inh [20]: 0%

OCCCNc1nccc(-c2c(-c3cccc(C(F)(F)F)c3)nn3cc(C(F)(F)F)ccc23)n1 [GW630813]
%Inh [1]: 0%
%Inh [2]: 3%
%Inh [3]: 0%
%Inh [4]: 0%
%Inh [5]: 12%
%Inh [6]: 11%
%Inh [7]: 0%
%Inh [8]: 19%
%Inh [9]: 0%
%Inh [10]: 6%
%Inh [11]: 0%
%Inh [12]: 1%
%Inh [13]: 18%
%Inh [14]: 0%
%Inh [15]: 5%
%Inh [16]: 0%
%Inh [17]: 0%
%Inh [18]: 0%
%Inh [19]: 0%
%Inh [20]: 0%

Cl.c1ccc(Cn2cnc3cc(Nc4ncnc5ccccc45)ccc32)cc1 [GW272142]
%Inh [1]: 0%
%Inh [2]: 0%
%Inh [3]: 0%
%Inh [4]: 58%
%Inh [5]: 9%
%Inh [6]: 0%
%Inh [7]: 0%
%Inh [8]: 29%
%Inh [9]: 0%
%Inh [10]: 6%
%Inh [11]: 0%
%Inh [12]: 16%
%Inh [13]: 23%
%Inh [14]: 0%
%Inh [15]: 1%
%Inh [16]: 3%
%Inh [17]: 0%
%Inh [18]: 1%
%Inh [19]: 71%
%Inh [20]: 0%

COc1cccc(-n2cnc3c(N)ncnc32)c1 [SKF-97416]
%Inh [1]: 53%
%Inh [2]: 0%
%Inh [3]: 18%
%Inh [4]: 18%
%Inh [5]: 1%
%Inh [6]: 15%
%Inh [7]: 0%
%Inh [8]: 6%
%Inh [9]: 42%
%Inh [10]: 4%
%Inh [11]: 0%
%Inh [12]: 0%
%Inh [13]: 0%
%Inh [14]: 34%
%Inh [15]: 0%
%Inh [16]: 0%
%Inh [17]: 34%
%Inh [18]: 21%
%Inh [19]: 32%
%Inh [20]: 54%
